Legend:
Settings in all cases: concentration: 1 μM,replicates: in singlicate; n = 1
[1] = system: T1, MEK5
T1 construct: gene MAP2K5

[2] = system: T2, MEK6
T2 construct: gene MAP2K6

[3] = system: MELK
[4] = system: MERTK
[5] = system: MET
[6] = system: T3, MINK
T3 construct: gene MINK1

[7] = system: MKK7
[8] = system: MKNK1
[9] = system: MKNK2
[10] = system: T4, MLCK
T4 construct: gene MYLK3
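Further: KINOMEscan kinase panel screen.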

Cc1ccc(CC(=O)N2CCc3cc(-c4cn(C)c5ncnc(N)c45)ccc32)cc1 [GSK2634758]
%Inh [1]: 99.9%
%Inh [2]: 0%
%Inh [3]: 7%
%Inh [4]: 27%
%Inh [5]: 86%
%Inh [6]: 6%
%Inh [7]: 18%
%Inh [8]: 0%
%Inh [9]: 52%
%Inh [10]: 12%

CN1CCN(CCNc2nc3cc(Oc4ccc(NC(=O)Nc5cc(C(F)(F)F)ccc5F)cc4)ccc3[nH]2)CC1.Cl.Cl [GW768504]
%Inh [1]: 2%
%Inh [2]: 12%
%Inh [3]: 0%
%Inh [4]: 85%
%Inh [5]: 6%
%Inh [6]: 0%
%Inh [7]: 0%
%Inh [8]: 24%
%Inh [9]: 26%
%Inh [10]: 0%

CCn1c(-c2nonc2N)nc2cncc(CNC3CCNCC3)c21.Cl [SB-747651]
%Inh [1]: 32%
%Inh [2]: 0%
%Inh [3]: 37%
%Inh [4]: 0%
%Inh [5]: 2%
%Inh [6]: 0%
%Inh [7]: 0%
%Inh [8]: 0%
%Inh [9]: 17%
%Inh [10]: 0%

COC(=O)c1cccc(NC(=O)NC2CCN(c3ccnc(Nc4cc(OC)c(OC)c(OC)c4)n3)C2)c1 (stereo not drawn) [GSK1379767]
%Inh [1]: 98.8%
%Inh [2]: 4%
%Inh [3]: 0%
%Inh [4]: 40%
%Inh [5]: 19%
%Inh [6]: 3%
%Inh [7]: 21%
%Inh [8]: 12%
%Inh [9]: 32%
%Inh [10]: 12%

Cc1n[nH]c2cc(Nc3ccnc(Nc4cccc(CN5CCOCC5)c4)n3)ccc12 [GW682569]
%Inh [1]: 98.6%
%Inh [2]: 0%
%Inh [3]: 0%
%Inh [4]: 85%
%Inh [5]: 14%
%Inh [6]: 22%
%Inh [7]: 0%
%Inh [8]: 23%
%Inh [9]: 67%
%Inh [10]: 0%

Nc1nccc(-c2ccc3c(N)n[nH]c3c2)n1 [GSK1034945]
%Inh [1]: 38%
%Inh [2]: 0%
%Inh [3]: 24%
%Inh [4]: 16%
%Inh [5]: 0%
%Inh [6]: 47%
%Inh [7]: 0%
%Inh [8]: 11%
%Inh [9]: 86%
%Inh [10]: 96.1%

COc1cc(Nc2nccc(N3CCC(NC(=O)c4cccc(C#N)c4)C3)n2)cc(OC)c1OC (stereo not drawn) [GSK1379751]
%Inh [1]: 85%
%Inh [2]: 0%
%Inh [3]: 0%
%Inh [4]: 9%
%Inh [5]: 6%
%Inh [6]: 0%
%Inh [7]: 16%
%Inh [8]: 0%
%Inh [9]: 67%
%Inh [10]: 0%

Cn1ccc2ncnc(Oc3ccc(NC(=O)Nc4ccnc(C(F)(F)F)c4)c(Cl)c3)c21
%Inh [1]: 9%
%Inh [2]: 0%
%Inh [3]: 0%
%Inh [4]: 23%
%Inh [5]: 2%
%Inh [6]: 0%
%Inh [7]: 0%
%Inh [8]: 0%
%Inh [9]: 0%
%Inh [10]: 0%

COc1ccc(Nc2nccc(N3CCC(NC(=O)c4cccc(C#N)c4)C3)n2)cc1 (stereo not drawn) [GSK1379730]
%Inh [1]: 8%
%Inh [2]: 0%
%Inh [3]: 0%
%Inh [4]: 24%
%Inh [5]: 9%
%Inh [6]: 0%
%Inh [7]: 17%
%Inh [8]: 0%
%Inh [9]: 5%
%Inh [10]: 3%

CC(C)S(=O)(=O)N1CCN(Cc2ccc3c(c2)nc(NC(=O)c2ccsc2)n3C[C@H](O)c2ccccc2)CC1 [GW635815]
%Inh [1]: 91.9%
%Inh [2]: 0%
%Inh [3]: 28%
%Inh [4]: 83%
%Inh [5]: 20%
%Inh [6]: 60%
%Inh [7]: 0%
%Inh [8]: 7%
%Inh [9]: 0%
%Inh [10]: 0%

C[C@@H](Oc1cc(-n2cnc3cc(-c4ccncc4)ccc32)sc1C(N)=O)c1ccccc1Cl [GSK479719]
%Inh [1]: 21%
%Inh [2]: 0%
%Inh [3]: 0%
%Inh [4]: 86%
%Inh [5]: 52%
%Inh [6]: 0%
%Inh [7]: 0%
%Inh [8]: 0%
%Inh [9]: 28%
%Inh [10]: 0%

c1ccc(Oc2ccc(Nc3ccnc4ccc(-c5ccccn5)cc34)cc2)cc1 [GW407034]
%Inh [1]: 99.9%
%Inh [2]: 0%
%Inh [3]: 0%
%Inh [4]: 9%
%Inh [5]: 16%
%Inh [6]: 0%
%Inh [7]: 0%
%Inh [8]: 0%
%Inh [9]: 17%
%Inh [10]: 13%

CN(c1cccc(CNc2nc(Nc3ccc4c(c3)CC(=O)N4)ncc2C(F)(F)F)c1)S(C)(=O)=O
%Inh [1]: 0%
%Inh [2]: 0%
%Inh [3]: 84%
%Inh [4]: 80%
%Inh [5]: 93.9%
%Inh [6]: 76%
%Inh [7]: 0%
%Inh [8]: 0%
%Inh [9]: 28%
%Inh [10]: 1%

COc1cccc(CNC(=O)NC2CCN(c3ccnc(Nc4cc(OC)c(OC)c(OC)c4)n3)C2)c1 (stereo not drawn) [GSK1379765]
%Inh [1]: 99.9%
%Inh [2]: 0%
%Inh [3]: 15%
%Inh [4]: 17%
%Inh [5]: 26%
%Inh [6]: 12%
%Inh [7]: 0%
%Inh [8]: 21%
%Inh [9]: 39%
%Inh [10]: 6%

CN(c1ccccc1CNc1nc(Nc2ccc3c(c2)CC(=O)N3)ncc1C(F)(F)F)S(C)(=O)=O
%Inh [1]: 17%
%Inh [2]: 93.9%
%Inh [3]: 94.3%
%Inh [4]: 97.3%
%Inh [5]: 86%
%Inh [6]: 48%
%Inh [7]: 0%
%Inh [8]: 0%
%Inh [9]: 0%
%Inh [10]: 43%

COc1cc2c(Nc3ccc(NC(=O)c4ccccc4)cc3)ncnc2cc1OCCCN1CCOCC1 [GSK301329]
%Inh [1]: 99.9%
%Inh [2]: 0%
%Inh [3]: 4%
%Inh [4]: 65%
%Inh [5]: 50%
%Inh [6]: 17%
%Inh [7]: 0%
%Inh [8]: 0%
%Inh [9]: 18%
%Inh [10]: 0%

OCCn1cc(-c2cnc3nnn(Cc4ccc5ncccc5c4)c3n2)cn1
%Inh [1]: 0%
%Inh [2]: 0%
%Inh [3]: 32%
%Inh [4]: 0%
%Inh [5]: 79%
%Inh [6]: 0%
%Inh [7]: 0%
%Inh [8]: 0%
%Inh [9]: 0%
%Inh [10]: 13%

Cl.c1ccc(Oc2ccc(Nc3ccnc4cc(-c5ccc(CN6CCNCC6)o5)ccc34)cc2)nc1 [GW567142]
%Inh [1]: 99.9%
%Inh [2]: 16%
%Inh [3]: 0%
%Inh [4]: 0%
%Inh [5]: 0%
%Inh [6]: 27%
%Inh [7]: 11%
%Inh [8]: 0%
%Inh [9]: 42%
%Inh [10]: 4%

CSc1nccc(-c2c(-c3ccc(F)cc3)ncn2CCCN2CCOCC2)n1.Cl [SB-217146]
%Inh [1]: 36%
%Inh [2]: 15%
%Inh [3]: 0%
%Inh [4]: 5%
%Inh [5]: 0%
%Inh [6]: 26%
%Inh [7]: 0%
%Inh [8]: 0%
%Inh [9]: 0%
%Inh [10]: 0%

Cc1nnc(-c2ccc3occ(-c4ccc(S(C)=O)cc4)c3n2)o1 (stereo not drawn)
%Inh [1]: 0%
%Inh [2]: 0%
%Inh [3]: 0%
%Inh [4]: 0%
%Inh [5]: 0%
%Inh [6]: 0%
%Inh [7]: 0%
%Inh [8]: 0%
%Inh [9]: 0%
%Inh [10]: 0%

Cc1ccc(Nc2ccnc(Nc3ccc4c(c3)CS(=O)(=O)C4)n2)cc1O.Cl [GW579362]
%Inh [1]: 99.8%
%Inh [2]: 46%
%Inh [3]: 0%
%Inh [4]: 99.5%
%Inh [5]: 80%
%Inh [6]: 64%
%Inh [7]: 0%
%Inh [8]: 43%
%Inh [9]: 94.5%
%Inh [10]: 0%

C[C@@H]1CCN(C(=O)N2CCCC2)C[C@@H]1N(C)c1ncnc2[nH]ccc12
%Inh [1]: 38%
%Inh [2]: 20%
%Inh [3]: 13%
%Inh [4]: 0%
%Inh [5]: 0%
%Inh [6]: 30%
%Inh [7]: 0%
%Inh [8]: 0%
%Inh [9]: 58%
%Inh [10]: 0%

O=C(Nc1cccc(C(F)(F)F)c1)c1cccc(Oc2ccc3nccn3n2)c1
%Inh [1]: 32%
%Inh [2]: 0%
%Inh [3]: 0%
%Inh [4]: 17%
%Inh [5]: 16%
%Inh [6]: 12%
%Inh [7]: 36%
%Inh [8]: 7%
%Inh [9]: 26%
%Inh [10]: 0%

Cn1ccc2ncnc(Oc3ccc(NC(=O)Nc4cnn(C(C)(C)C)c4)c(Cl)c3)c21
%Inh [1]: 18%
%Inh [2]: 0%
%Inh [3]: 16%
%Inh [4]: 65%
%Inh [5]: 35%
%Inh [6]: 70%
%Inh [7]: 0%
%Inh [8]: 4%
%Inh [9]: 78%
%Inh [10]: 0%

NC(=O)Nc1sc(-c2ccc(F)cc2)cc1C(N)=O [GW789449]
%Inh [1]: 89%
%Inh [2]: 21%
%Inh [3]: 12%
%Inh [4]: 10%
%Inh [5]: 12%
%Inh [6]: 60%
%Inh [7]: 0%
%Inh [8]: 8%
%Inh [9]: 0%
%Inh [10]: 0%

CCOC(=O)N1CCC(n2cnc(-c3ccc(F)cc3)c2-c2ccnc(N)n2)CC1 [SB-219952]
%Inh [1]: 29%
%Inh [2]: 1%
%Inh [3]: 0%
%Inh [4]: 21%
%Inh [5]: 16%
%Inh [6]: 54%
%Inh [7]: 11%
%Inh [8]: 19%
%Inh [9]: 49%
%Inh [10]: 0%

CCN1CCN(CCCC(=O)Nc2n[nH]c3nc(-c4ccc(O)cc4)c(Br)cc23)CC1 [SB-731579]
%Inh [1]: 42%
%Inh [2]: 0%
%Inh [3]: 0%
%Inh [4]: 2%
%Inh [5]: 0%
%Inh [6]: 0%
%Inh [7]: 0%
%Inh [8]: 46%
%Inh [9]: 46%
%Inh [10]: 39%

O=C(NCC1CC1)c1ccc(-c2cc(C(=O)NC3CC3)ccc2F)cc1 [GW810445]
%Inh [1]: 0%
%Inh [2]: 5%
%Inh [3]: 17%
%Inh [4]: 0%
%Inh [5]: 0%
%Inh [6]: 0%
%Inh [7]: 8%
%Inh [8]: 3%
%Inh [9]: 0%
%Inh [10]: 0%

Cc1ccc2c(-c3ccnc(Nc4ccc(C(F)(F)F)cc4)n3)cnn2n1 [GW819776]
%Inh [1]: 33%
%Inh [2]: 13%
%Inh [3]: 0%
%Inh [4]: 26%
%Inh [5]: 5%
%Inh [6]: 18%
%Inh [7]: 0%
%Inh [8]: 0%
%Inh [9]: 0%
%Inh [10]: 0%

O=C(Nc1n[nH]c2cc(-c3ccco3)ccc12)C1CC1 [SB-737447]
%Inh [1]: 76%
%Inh [2]: 0%
%Inh [3]: 0%
%Inh [4]: 0%
%Inh [5]: 0%
%Inh [6]: 63%
%Inh [7]: 0%
%Inh [8]: 0%
%Inh [9]: 39%
%Inh [10]: 78%

Cc1cccc2c(-c3ccncc3)c(-c3ccc(F)cc3)nn12.Cl [GW461487]
%Inh [1]: 6%
%Inh [2]: 0%
%Inh [3]: 0%
%Inh [4]: 5%
%Inh [5]: 0%
%Inh [6]: 30%
%Inh [7]: 0%
%Inh [8]: 1%
%Inh [9]: 0%
%Inh [10]: 0%

Cc1ccn2nc(-c3ccc(F)cc3)c(-c3ccncc3)c2c1.Cl [GW457859]
%Inh [1]: 7%
%Inh [2]: 2%
%Inh [3]: 7%
%Inh [4]: 24%
%Inh [5]: 0%
%Inh [6]: 67%
%Inh [7]: 0%
%Inh [8]: 6%
%Inh [9]: 0%
%Inh [10]: 2%

C[C@@H](Oc1cc(-n2cnc3cc(-c4cnn(C)c4)ccc32)sc1C(N)=O)c1ccccc1Cl [GSK580432]
%Inh [1]: 42%
%Inh [2]: 15%
%Inh [3]: 15%
%Inh [4]: 100%
%Inh [5]: 69%
%Inh [6]: 40%
%Inh [7]: 0%
%Inh [8]: 2%
%Inh [9]: 20%
%Inh [10]: 10%

— publication PMC5540273 (PLoS ONE, 2017)
